Several values for one entry are separate records, joined by “and”; a condition that tells them apart may be missing. Equal values may be shown once. Records with an inconclusive call do not appear. Unmarked numbers belong to inactive results. Activity calls are given as the source filed them. Calls come from the whole dose curve; as a rule, active = well fitted curve in the direction sought with a large enough effect; inconclusive = small, poorly fitted or top-dose-only effect, or another doubt; inactive = no such curve, though single readings can be large; an effect the other way counts as inactive or inconclusive.
Columns and labels:
[1] = biological target: Cellular tumor antigen p53 (Homo sapiens) (UniProt P04637); assay: Primary qHTS for small molecule compounds that upregulate eGFP-tagged delta133p53alpha (in N-terminal) cells. (AID 2060322); settings: NCI-H358 eGFP-delta133p53alpha fluorescence, 24 h; activation: hits give high values; note: nearly all actives have a fitted effect of over 75% in size; note: potency is the fitted concentration of half-maximal effect;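 for activation: series mostly up to about 56 µM; 0% = DMSO vehicle and 100% = reference activator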
Procedure, shortened: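 NCI-H358 cells pre-induced 24 h with 10 ng/ml doxycycline to express N-terminal eGFP-delta133p53alpha, then dosed 24 h at 37C without doxycycline; fixed, Hoechst-stained, GFP intensity by laser scanning cytometry, normalized to DMSO (0%) and 57.5 uM 5-azacytidine (100%).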

[2] = biological target: Aldehyde dehydrogenase, mitochondrial (Homo sapiens) (UniProt P05091); assay: qHTS for Inhibitors of the Aldehyde Dehydrogenase Family (ALDH2) Primary screen (AID 2061308);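 note: plate controls were vehicle for no effect and reference inhibitor for full effect; nearly all actives have a fitted effect of over 55% in size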
[3] = qHTS for Inhibitors of the Aldehyde Dehydrogenase Family (ALDH1A2, ALDH1A3, ALDH2, ALDH3A1) (AID 2061307); note: nearly all actives have a fitted effect of over 50% in size; for Potency: test system not described further here; potency is the fitted concentration of half-maximal effect
[4] = biological target: Retinaldehyde dehydrogenase 3 (Homo sapiens) (UniProt P47895); assay: qHTS for Inhibitors of the Aldehyde Dehydrogenase Family (ALDH1A3) Validation screen (AID 2061312); note: nearly all actives have a fitted effect of over 45% in size; note: potency is the fitted concentration of half-maximal effect
[5] = biological target: Retinal dehydrogenase 2 (Homo sapiens) (UniProt O94788); assay: qHTS for Inhibitors of the Aldehyde Dehydrogenase Family (ALDH1A2) Confirmation screens (AID 2061314); note: nearly all actives have a fitted effect of over 65% in size; note: potency is the fitted concentration of half-maximal effect
[6] = biological target: Retinaldehyde dehydrogenase 3 (Homo sapiens) (UniProt P47895); assay: qHTS for Inhibitors of the Aldehyde Dehydrogenase Family (ALDH1A3) Primary screen (AID 2061315); note: potency is the fitted concentration of half-maximal effect
[7] = BET inhibitor-based combinations targeting novel dependencies in MECOM-rearranged (r) AML: SET-2 cell line (AID 2202231); settings: SET-2 AML cells viability, CellTiter-Glo luminescence, 48 h; viability: hits give low values, series mostly up to about 46 µM;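 note: plate controls were DMSO treated cells for no effect and wells without cells for full effect; nearly all actives have a fitted effect of over 35% in size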
Procedure, shortened: (§1)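 Cells were plated at 500 per well and exposed to an 11-point dose series of each drug for 48 hr. Viability was measured by CellTiter-Glo luminescence, normalized to DMSO and empty-well controls, and summarized as AUC and per-cell-line Z-AUC.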

[8] = BET inhibitor-based combinations targeting novel dependencies in MECOM-rearranged (r) AML: OCI-AML3 cell line (AID 2202232); settings: Potency: OCI-AML3 viability;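 note: series mostly up to about 46 µM; plate controls were DMSO vehicle wells for no effect and wells without cells for full effect; nearly all actives have a fitted effect of over 35% in size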
Procedure, shortened: as §1

[9] = BET inhibitor-based combinations targeting novel dependencies in MECOM-rearranged (r) AML: MV-4-11 cell line (AID 2202233);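 note: plate controls were DMSO for no effect and blank wells for full effect; nearly all actives have a fitted effect of over 45% in size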
Procedure, shortened: (§2)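 Activity is given as area under the curve and as Z-AUC, mean-centred within each cell line. It comes from 11-point dose curves normalized to DMSO and empty wells. CellTiter-Glo luminescence was read after 48 hr drug exposure of 500 cells/well.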

[10] = BET inhibitor-based combinations targeting novel dependencies in MECOM-rearranged (r) AML: HNT-34 cell line (AID 2202234);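 note: plate controls were vehicle wells for no effect and cell-free wells for full effect; nearly all actives have a fitted effect of over 35% in size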
Procedure, shortened: as §2

[11] = BET inhibitor-based combinations targeting novel dependencies in MECOM-rearranged (r) AML: UCSD-AML1 cell line (AID 2202235);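 note: series mostly up to about 46 µM; plate controls were DMSO vehicle wells for no effect and blank wells for full effect; nearly all actives have a fitted effect of over 40% in size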
Procedure, shortened: as §2

[12] = BET inhibitor-based combinations targeting novel dependencies in MECOM-rearranged (r) AML: AML-191 cell line (AID 2202236;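 note: plate controls were vehicle wells for no effect and wells without cells for full effect; nearly all actives have a fitted effect of over 35% in size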)
Procedure, shortened: as §1

[13] = biological target: Retinaldehyde dehydrogenase 3 (Homo sapiens) (UniProt P47895); assay: qHTS for Inhibitors of the Aldehyde Dehydrogenase Family (ALDH1A3) Confirmatory screens (AID 2061311); note: potency is the fitted concentration of half-maximal effect; nearly all actives have a fitted effect of over 60% in size
[14] = biological target: Aldehyde dehydrogenase 1A1 (Homo sapiens) (UniProt P00352); assay: qHTS for Inhibitors of the Aldehyde Dehydrogenase Family (ALDH1A1) Confirmatory screens (AID 2061316); note: nearly all actives have a fitted effect of over 65% in size; note: potency is the fitted concentration of half-maximal effect

Chain of Cellular tumor antigen p53 (Homo sapiens) (P04637 whole entry, looked up): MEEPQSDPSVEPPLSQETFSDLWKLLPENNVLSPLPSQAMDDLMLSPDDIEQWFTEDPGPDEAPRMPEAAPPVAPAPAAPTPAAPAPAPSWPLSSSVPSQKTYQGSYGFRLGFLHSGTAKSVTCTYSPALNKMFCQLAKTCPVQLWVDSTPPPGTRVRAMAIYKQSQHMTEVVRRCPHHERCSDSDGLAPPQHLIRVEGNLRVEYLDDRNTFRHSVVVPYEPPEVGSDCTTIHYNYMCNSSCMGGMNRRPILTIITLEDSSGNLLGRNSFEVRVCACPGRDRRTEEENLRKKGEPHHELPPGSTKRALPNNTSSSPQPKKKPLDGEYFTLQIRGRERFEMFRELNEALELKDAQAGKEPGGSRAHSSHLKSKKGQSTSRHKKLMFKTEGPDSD

CC1(C)CC[C@]2(CO[C@@H]3O[C@H](CO)[C@@H](O)[C@H](O)[C@H]3O)[C@@H](O)C[C@]3(C)C(=CCC4[C@@]5(C)CC[C@H](O[C@@H]6O[C@H](CO[C@@H]7O[C@H](CO[C@@H]8OC[C@@H](O)[C@H](O)[C@H]8O)[C@@H](O)[C@H](O)[C@H]7O)[C@@H](O)[C@H](O)[C@H]6O)C(C)(C)C5CC[C@]43C)[C@@H]2C1 (some centres undefined)
activation [1]: -2.68% | Potency [2]: inactive

O=C(NO)c1ccc(CC(=O)N(CCO)c2ccccc2)cc1
activation [1]: -8.59% and 7.82% | Potency [2]: inactive

OC[C@H]1O[C@@H](OCc2ccccc2)[C@H](O)[C@@H](O)[C@@H]1O
activation [1]: -9.16% | Potency [2]: inactive

O=S(=O)(O)c1ccc2cc(N=Nc3cc(S(=O)(=O)O)c4cccnc4c3O)ccc2c1
activation [1]: -29.8% and -2.86% | Potency [3]: inactive | Potency [4]: inactive | Potency [5]: inactive | Potency [6]: inactive | viability [7]: 95.4% | Potency [8]: inactive | Potency [9]: inactive | Potency [10]: inactive | Potency [11]: inactive | Potency [12]: inactive

CN(C)c1ccc(NC(=O)NS(=O)(=O)c2ccc(Cl)cc2)cc1
activation [1]: -1.67% | Potency [3]: 6.34 µM (active) | Potency [13]: 2.83 µM (active) | Potency [5]: 10.1 µM (active) | Potency [14]: 7.98 µM (active)

CC1(CO)CC(O)[C@]2(C(=O)O)CCC34CC3(C=CC3[C@]5(C)C(CC[C@]34C)C(C)(CO)[C@@H](O)[C@H](O)[C@@H]5O)C2C1 (some centres undefined)
activation [1]: 9.92% | Potency [2]: inactive

CC(/C=C/C1(O)C(C)CC(O)CC1(C)C)OC1OC(CO)C(O)C(O)C1O (centres undefined)
activation [1]: -12.2% | Potency [2]: inactive

COC(=O)C1=CO[C@@H](O[C@@H]2O[C@H](CO[C@@H]3O[C@H](COC(=O)/C=C/c4cc(OC)c(O)c(OC)c4)[C@@H](O)[C@H](O)[C@H]3O)[C@@H](O)[C@H](O)[C@H]2O)[C@@H]2C(CO)=CC[C@H]12
activation [1]: -14.3% | Potency [2]: inactive

Fc1ccc2nc(CCC#Cc3ccccn3)cn2c1
activation [1]: 2.68% | Potency [2]: inactive

CC[C@@H](Nc1c(Nc2cccc(C(=O)N(C)C)c2O)c(=O)c1=O)c1ccc(C)o1
activation [1]: -1.43% | Potency [2]: inactive

CC1=C(C(=O)O[C@@H]2O[C@H](COC3OCC(O)C(O)C3O)[C@@H](O)[C@H](O)[C@H]2O)C(C)(C)CCC1 (some centres undefined)
activation [1]: -13% | Potency [2]: inactive

CC[n+]1c(/C=C/C=C2/N(C)c3ccccc3C2(C)C)sc2ccccc21
activation [1]: -26.3% | Potency [3]: 22.5 µM (active) | Potency [13]: 12.7 µM (active) | Potency [5]: 12.7 µM (active) | Potency [14]: 12.7 µM (active)

CC(C)(O)/C=C/C1=CC(=O)[C@@](C)(O)C[C@H]1O
activation [1]: -8.4% | Potency [2]: inactive

C=CCC1=C[C@]2(OC)[C@H](C)[C@@H](c3ccc(O)c(OC)c3)O[C@]2(OC)CC1=O
activation [1]: -15.2% | Potency [2]: inactive

C=C[C@@]1(C)C=C2C(=O)C(O)=C3[C@](C)(C(=O)O)CC[C@@H]4C[C@]34[C@]2(O)C(=O)C1
Potency [1]: 6.59 µM (active) | Potency [2]: inactive

OC[C@H]1O[C@@H](OC/C=C/c2ccc(O)cc2)[C@H](O)[C@@H](O)[C@@H]1O
activation [1]: 12.5% | Potency [2]: inactive

N#Cc1cnc2c(Cl)cc(NCc3cn(CCN4CCCCCC4)nn3)cc2c1Nc1ccc(F)c(Cl)c1
Potency [1]: 4.26 µM (active) | Potency [2]: inactive

O=C(/C=C/c1ccc(O)c(O)c1)O[C@@H]1[C@@H](O)[C@H](OC2CCCCC2O)O[C@H](CO)[C@H]1O (some centres undefined)
activation [1]: 2.29% | Potency [3]: inactive | Potency [13]: 5.51 µM (active) | Potency [5]: inactive | Potency [6]: 3.98 µM (active)

COc1cc2c(cc1NS(=O)(=O)c1ccc(Br)cc1C)n(C)c(=O)n2C
activation [1]: -22.3% | Potency [3]: inactive | Potency [4]: 31.6 µM (active) | Potency [5]: 20.1 µM (active) | Potency [14]: inactive

COC(CCc1ccc(O)cc1)CC(=O)CCc1ccc(O)cc1 (centres undefined)
activation [1]: 7.63% | Potency [3]: inactive | Potency [6]: inactive | Potency [14]: inactive

CC1=CC(=O)CC(C)(C)C1(O)CCC(C)O (centres undefined)
activation [1]: 0.893% | Potency [2]: inactive

NC(=O)[C@H](O[C@@H]1O[C@H](CO)[C@@H](O)[C@H](O)[C@H]1O)c1ccccc1
activation [1]: 17.9% | Potency [2]: inactive

O=C(/C=C/c1ccccc1O)O[C@@H]1O[C@H](CO)[C@@H](O)[C@H](O)[C@H]1O
activation [1]: 0% | Potency [2]: inactive

CCOC(=O)N1CCC(CN(Cc2ccc(Cl)cc2)Cc2ccc([N+](=O)[O-])s2)C1 (centres undefined)
activation [1]: 6.21% | Potency [3]: inactive | Potency [4]: 10 µM (active) | Potency [5]: inactive | Potency [6]: inactive

COc1cc(C2Oc3c(OC)cc(/C=C/C(=O)OC4CC(O)(C(=O)O)CC(O)C4O)cc3C2CO)ccc1O (centres undefined)
activation [1]: -32.8% | Potency [2]: inactive

OCCc1ccc(O[C@@H]2O[C@H](CO)[C@@H](O)[C@H](O)[C@H]2O)c(O)c1
activation [1]: 8.93% | Potency [2]: inactive

O=C(CC1CC(c2ccc(F)cc2F)=NO1)N1CCOCC1 (centres undefined)
activation [1]: 1.43% | Potency [2]: inactive

C=C1CC[C@@H]2[C@](C)(CO)[C@H](O)CC[C@@]2(C)[C@@H]1CC(O)C1=CCOC1=O (some centres undefined)
activation [1]: -5.34% | Potency [2]: inactive

CC(=O)N[C@H]1[C@H](O[C@H]2CC[C@@]3(C)C(CC[C@]4(C)C3CC=C3C5CC(C)(C)CC[C@]5(C(=O)O)[C@H](O[C@@H]5O[C@H](CO)[C@@H](O)[C@H](O)[C@H]5O)C[C@]34C)C2(C)C)O[C@H](CO[C@@H]2OC[C@H](O)[C@H](O)[C@H]2O[C@@H]2OC[C@@H](O)[C@H](O)[C@H]2O)[C@@H](O)[C@@H]1O (some centres undefined)
activation [1]: -9.16% | Potency [2]: inactive

From PubChem BioAssay (NCATS)
